# Source: the supplement of paper PMC11001985
# Compound: C#CCNC(=O)CCSSCCC(=O)NCCc1ccc(C=O)c(C=O)c1
# Experiment: lysine labeling ratio R10:1 (500 µM / 50 µM probe), SILAC-ABPP in living cells; higher = lower intrinsic lysine reactivity toward the probe, active = 2 or less
# Conditions: HeLa; probe concentrations 500 vs 50 µM
# Outline: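 With forward and reverse label swaps, light and heavy SILAC HeLa cells, alive and in PBS at room temperature, were exposed to either 500 µM or 50 µM of an alkyne-tagged lysine probe bearing a disulfide link. After mixing, lysates were clicked to biotin-azide, cut with trypsin, pulled down on neutravidin, freed with DTT, alkylated and analysed on a TIMS-TOF Pro by LC-MS/MS. The per-lysine value R is the median over forward and reverse replicates of the filtered median high-probe/low-probe MS1 peptide ratio. It is capped at 20.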
# Chain of UniProt P11047 (P11047 whole entry): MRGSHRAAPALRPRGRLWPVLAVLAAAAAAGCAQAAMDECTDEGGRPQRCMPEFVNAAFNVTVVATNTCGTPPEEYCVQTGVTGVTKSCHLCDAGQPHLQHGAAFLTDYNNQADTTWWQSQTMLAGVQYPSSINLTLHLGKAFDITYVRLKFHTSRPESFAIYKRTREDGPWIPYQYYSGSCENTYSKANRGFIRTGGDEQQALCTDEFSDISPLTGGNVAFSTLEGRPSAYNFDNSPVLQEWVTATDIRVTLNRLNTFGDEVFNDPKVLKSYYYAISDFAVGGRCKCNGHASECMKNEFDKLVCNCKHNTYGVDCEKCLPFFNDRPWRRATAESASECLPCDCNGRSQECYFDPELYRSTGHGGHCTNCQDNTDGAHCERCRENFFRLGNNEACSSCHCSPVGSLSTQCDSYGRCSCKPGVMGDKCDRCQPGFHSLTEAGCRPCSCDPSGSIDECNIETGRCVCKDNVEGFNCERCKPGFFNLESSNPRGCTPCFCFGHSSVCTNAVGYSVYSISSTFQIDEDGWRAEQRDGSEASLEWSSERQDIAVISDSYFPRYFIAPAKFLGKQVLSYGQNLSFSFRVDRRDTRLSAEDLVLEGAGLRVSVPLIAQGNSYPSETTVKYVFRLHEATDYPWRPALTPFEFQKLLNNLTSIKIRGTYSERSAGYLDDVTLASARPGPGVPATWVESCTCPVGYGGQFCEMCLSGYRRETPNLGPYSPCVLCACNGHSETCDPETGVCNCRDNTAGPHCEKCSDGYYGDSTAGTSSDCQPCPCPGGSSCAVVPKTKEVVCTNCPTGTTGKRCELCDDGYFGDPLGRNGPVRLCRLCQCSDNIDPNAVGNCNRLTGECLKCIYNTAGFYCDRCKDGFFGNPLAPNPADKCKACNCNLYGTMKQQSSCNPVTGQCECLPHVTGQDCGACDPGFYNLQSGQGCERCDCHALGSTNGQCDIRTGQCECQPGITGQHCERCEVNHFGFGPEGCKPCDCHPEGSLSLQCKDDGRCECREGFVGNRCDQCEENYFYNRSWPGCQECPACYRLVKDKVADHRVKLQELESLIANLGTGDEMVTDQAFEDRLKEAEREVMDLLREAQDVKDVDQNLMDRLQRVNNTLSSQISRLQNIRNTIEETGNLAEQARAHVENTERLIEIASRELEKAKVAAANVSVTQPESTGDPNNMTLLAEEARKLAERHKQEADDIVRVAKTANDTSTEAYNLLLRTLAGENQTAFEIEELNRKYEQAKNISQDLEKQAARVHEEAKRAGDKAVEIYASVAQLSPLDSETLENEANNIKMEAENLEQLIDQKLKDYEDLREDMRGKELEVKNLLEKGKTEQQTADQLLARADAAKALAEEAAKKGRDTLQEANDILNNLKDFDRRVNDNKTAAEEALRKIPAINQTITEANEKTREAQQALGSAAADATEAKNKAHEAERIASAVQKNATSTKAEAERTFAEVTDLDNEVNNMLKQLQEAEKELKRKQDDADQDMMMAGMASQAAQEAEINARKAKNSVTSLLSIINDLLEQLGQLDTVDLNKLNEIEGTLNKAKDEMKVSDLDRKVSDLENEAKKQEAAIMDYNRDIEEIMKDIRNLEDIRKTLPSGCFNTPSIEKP
# Chain of UniProt Q9Y624 (Q9Y624 whole entry, stated change not applied): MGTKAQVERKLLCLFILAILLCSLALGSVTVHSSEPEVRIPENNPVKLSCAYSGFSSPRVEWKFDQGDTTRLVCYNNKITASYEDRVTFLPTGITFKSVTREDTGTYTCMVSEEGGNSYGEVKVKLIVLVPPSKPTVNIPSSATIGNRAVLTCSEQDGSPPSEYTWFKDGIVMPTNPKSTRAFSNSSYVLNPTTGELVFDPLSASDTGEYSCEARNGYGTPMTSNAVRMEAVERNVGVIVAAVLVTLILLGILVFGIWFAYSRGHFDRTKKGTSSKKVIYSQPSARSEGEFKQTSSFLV
# Chain of UniProt P14384 (P14384 whole entry): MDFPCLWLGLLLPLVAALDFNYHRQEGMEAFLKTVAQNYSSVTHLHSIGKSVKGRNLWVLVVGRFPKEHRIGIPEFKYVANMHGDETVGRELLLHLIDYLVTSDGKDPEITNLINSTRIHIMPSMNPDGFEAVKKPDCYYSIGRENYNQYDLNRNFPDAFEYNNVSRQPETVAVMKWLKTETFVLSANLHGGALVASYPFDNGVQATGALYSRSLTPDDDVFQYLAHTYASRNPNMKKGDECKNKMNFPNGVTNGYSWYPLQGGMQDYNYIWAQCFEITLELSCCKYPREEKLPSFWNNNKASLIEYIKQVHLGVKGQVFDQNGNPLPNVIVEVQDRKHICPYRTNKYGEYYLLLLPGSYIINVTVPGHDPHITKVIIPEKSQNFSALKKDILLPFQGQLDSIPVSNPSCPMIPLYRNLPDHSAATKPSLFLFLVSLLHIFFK
# Chain of UniProt P26639 (P26639 whole entry): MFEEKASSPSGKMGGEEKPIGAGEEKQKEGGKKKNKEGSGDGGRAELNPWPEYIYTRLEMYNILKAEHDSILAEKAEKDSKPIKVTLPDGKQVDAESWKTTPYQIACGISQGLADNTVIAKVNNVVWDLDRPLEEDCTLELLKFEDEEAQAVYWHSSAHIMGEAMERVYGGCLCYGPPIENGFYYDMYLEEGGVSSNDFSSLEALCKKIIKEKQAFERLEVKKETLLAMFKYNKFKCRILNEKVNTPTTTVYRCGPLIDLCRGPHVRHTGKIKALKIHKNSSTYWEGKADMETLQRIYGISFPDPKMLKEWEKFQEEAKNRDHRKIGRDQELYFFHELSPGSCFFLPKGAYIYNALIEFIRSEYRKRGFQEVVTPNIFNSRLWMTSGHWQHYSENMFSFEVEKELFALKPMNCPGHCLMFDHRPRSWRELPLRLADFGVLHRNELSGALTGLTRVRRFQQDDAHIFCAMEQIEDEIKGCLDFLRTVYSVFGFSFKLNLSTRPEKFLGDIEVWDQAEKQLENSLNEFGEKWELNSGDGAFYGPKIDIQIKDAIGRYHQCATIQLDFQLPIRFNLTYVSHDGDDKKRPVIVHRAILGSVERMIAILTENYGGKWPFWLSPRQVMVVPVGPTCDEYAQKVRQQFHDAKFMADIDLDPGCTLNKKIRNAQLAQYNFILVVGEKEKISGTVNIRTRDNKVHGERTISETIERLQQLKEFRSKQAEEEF
# Chain of UniProt Q12913 (Q12913 whole entry): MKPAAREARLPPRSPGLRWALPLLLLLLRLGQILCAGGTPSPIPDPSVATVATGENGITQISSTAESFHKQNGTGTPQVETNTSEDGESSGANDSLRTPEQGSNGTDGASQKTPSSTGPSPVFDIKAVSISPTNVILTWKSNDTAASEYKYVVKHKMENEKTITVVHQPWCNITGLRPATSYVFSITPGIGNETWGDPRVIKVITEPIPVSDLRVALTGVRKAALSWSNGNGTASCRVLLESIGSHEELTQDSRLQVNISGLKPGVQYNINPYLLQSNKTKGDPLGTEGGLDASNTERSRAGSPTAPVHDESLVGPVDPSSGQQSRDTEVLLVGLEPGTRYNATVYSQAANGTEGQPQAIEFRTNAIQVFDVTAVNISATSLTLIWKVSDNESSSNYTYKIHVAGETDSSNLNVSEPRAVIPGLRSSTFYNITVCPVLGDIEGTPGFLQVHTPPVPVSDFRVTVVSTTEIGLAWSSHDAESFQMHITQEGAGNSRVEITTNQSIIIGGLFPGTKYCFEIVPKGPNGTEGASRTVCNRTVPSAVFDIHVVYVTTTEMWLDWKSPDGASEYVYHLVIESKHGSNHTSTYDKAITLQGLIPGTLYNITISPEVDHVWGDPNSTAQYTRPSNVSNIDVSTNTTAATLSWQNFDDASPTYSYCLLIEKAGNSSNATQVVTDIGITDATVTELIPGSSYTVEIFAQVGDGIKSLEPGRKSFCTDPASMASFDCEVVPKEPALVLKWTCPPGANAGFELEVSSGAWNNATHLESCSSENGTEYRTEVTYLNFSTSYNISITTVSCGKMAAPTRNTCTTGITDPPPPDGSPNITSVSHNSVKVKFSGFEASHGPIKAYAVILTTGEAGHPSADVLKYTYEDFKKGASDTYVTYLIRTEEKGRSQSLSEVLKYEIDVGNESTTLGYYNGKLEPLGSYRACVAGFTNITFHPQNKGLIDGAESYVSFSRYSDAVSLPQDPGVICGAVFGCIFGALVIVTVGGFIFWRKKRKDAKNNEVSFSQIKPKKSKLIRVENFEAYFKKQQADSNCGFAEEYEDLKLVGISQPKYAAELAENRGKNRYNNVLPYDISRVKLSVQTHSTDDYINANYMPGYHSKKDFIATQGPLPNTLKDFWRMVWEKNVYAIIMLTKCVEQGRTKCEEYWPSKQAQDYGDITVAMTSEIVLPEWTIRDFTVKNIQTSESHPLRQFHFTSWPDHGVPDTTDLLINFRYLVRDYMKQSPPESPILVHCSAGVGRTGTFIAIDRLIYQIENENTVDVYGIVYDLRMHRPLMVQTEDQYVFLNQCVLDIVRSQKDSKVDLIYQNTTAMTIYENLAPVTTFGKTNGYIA
# Chain of UniProt P11233 (P11233 whole entry): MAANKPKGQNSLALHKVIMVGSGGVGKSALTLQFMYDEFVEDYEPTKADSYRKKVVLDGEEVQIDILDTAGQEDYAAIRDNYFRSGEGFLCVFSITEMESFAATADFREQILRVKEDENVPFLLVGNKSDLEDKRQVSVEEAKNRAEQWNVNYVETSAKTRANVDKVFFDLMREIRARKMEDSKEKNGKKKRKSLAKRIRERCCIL
# Chain of UniProt O95864 (O95864 whole entry): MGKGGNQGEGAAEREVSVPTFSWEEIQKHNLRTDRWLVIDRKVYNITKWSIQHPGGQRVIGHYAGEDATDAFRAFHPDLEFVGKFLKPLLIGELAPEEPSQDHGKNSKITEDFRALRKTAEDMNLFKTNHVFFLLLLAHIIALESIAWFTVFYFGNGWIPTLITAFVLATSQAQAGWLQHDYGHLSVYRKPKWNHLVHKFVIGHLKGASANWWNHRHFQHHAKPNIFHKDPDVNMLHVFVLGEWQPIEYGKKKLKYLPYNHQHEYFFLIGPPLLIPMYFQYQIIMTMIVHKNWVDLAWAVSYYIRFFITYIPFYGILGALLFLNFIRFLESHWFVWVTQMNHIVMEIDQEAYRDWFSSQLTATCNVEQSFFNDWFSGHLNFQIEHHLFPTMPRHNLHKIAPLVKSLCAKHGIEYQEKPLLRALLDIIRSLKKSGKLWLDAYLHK
row,Target,lysine labeling ratio R10:1
1,CPM (lysine site: K135) (UniProt P14384),0.991 (active)
2,CCT8 (lysine site: K400) (UniProt P50990),4.01 (inactive)
3,EEF1G (lysine site: K437) (UniProt P26641),3.73 (inactive)
4,CDH2 (lysine site: K448) (UniProt P19022),3.81 (inactive)
5,F11R (lysine site: K47) (UniProt Q9Y624),5.07 (inactive)
6,UniProt Q9NY47 (lysine site: K270),2.85 (inactive)
7,RPL35A (lysine site: K45) (UniProt P18077),1.38 (active)
8,FASN (lysine site: K1927) (UniProt P49327),1.05 (active)
9,WNT5A (lysine site: K208) (UniProt P41221),2.67 (inactive)
10,FADS2 (lysine site: K108) (UniProt O95864),1.75 (active)
11,UniProt Q9UKX5 (lysine site: K150),2.51 (inactive)
12,RALA (lysine site: K143) (UniProt P11233),2.44 (inactive)
13,PDIA3 (lysine site: K347) (UniProt P30101),5.72 (inactive)
14,LAMC1 (lysine site: K1566) (UniProt P11047),0.555 (active)
15,PVR (lysine site: K153) (UniProt P15151),4.25 (inactive)
16,UniProt P26639 (lysine site: K694),1.36 (active)
17,PTPRJ (lysine site: K202) (UniProt Q12913),2.9 (inactive)
